Data as given in PubChem BioAssay (NCI).
About 83,000 compounds went through this panel and 20% of them were active in at least one assay; those are over-represented in the sample as a whole.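 Note: values are percent growth. 100 is the growth of untreated cells, values between 100 and 0 indicate rising inhibition; between -100 and 0 indicates cell death.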 Values without a mark were called inactive. Active and inactive are the calls of the source. Rule for the calls: active = growth percent below 10; inactive = the rest.

Experiments:
Experiment in all cases: NCI-60 one-dose screen, 48 h (100 = growth as untreated, 0 = no growth, -100 = all killed)
Details in all cases: 10 µM unless noted
T-47D breast = test system: T-47D breast
BT-549 breast = test system: BT-549 breast
MDA-MB-435 melanoma = test system: MDA-MB-435 melanoma
SW-620 colon = test system: SW-620 colon
MCF7 breast = test system: MCF7 breast
HCT-116 colon = test system: HCT-116 colon
HCC-2998 colon = test system: HCC-2998 colon
KM12 colon = test system: KM12 colon

SMILES | growth (T-47D breast) | growth (BT-549 breast) | growth (MDA-MB-435 melanoma) | growth (SW-620 colon) | growth (MCF7 breast) | growth (HCT-116 colon) | growth (HCC-2998 colon) | growth (KM12 colon)
[2H]C1([2H])CCN(C(=O)C2CC2)c2cc(NS(=O)(=O)c3ccc(-c4cccc(C(N)=O)c4)cc3)ccc21 | 19.5% | 79% | -11.2% (active) | 31% | 21.4% | 81.5% | 60.1% | 19.8%
CN(C)CCCNc1nc(-c2cccc(C(Cl)(Cl)Cl)c2)nc(C(Cl)(Cl)Cl)n1 | 109% | 77.8% | 105% | 98.8% | 93.5% | 92.9% | 107% | 111%
COC(=O)[C@]1(C)CC[C@]2(C)CC[C@]3(C)C(=CC(=O)[C@@H]4[C@@]5(C)CCC(=O)NC(C)(C)[C@@H]5CC[C@]43C)[C@@H]2C1 | -10.7% [100 µM] (active) | -78.6% [100 µM] (active) | -48.8% [100 µM] (active) | -54.8% [100 µM] (active) | -49.7% [100 µM] (active) | -72.5% [100 µM] (active) | -89.2% [100 µM] (active) | -80.1% [100 µM] (active)
O=S(=O)(NCc1ccccc1)c1ncnc2nc[nH]c12 | 107% | 93.7% | 110% | 103% | 98.1% | 108% | 101% | 101%
